Rows were chosen to be rich in hits. Some 2.9% of all compounds tested hit in one or more screens of this group.
GPR32 ag: qHTS for Agonists of Human Resolvin D1 Receptor DRV1; Probable G-protein coupled receptor 32 (Homo sapiens), O75388; CHO-K1 GPR32 beta-arrestin PathHunter luminescence, 90 min; zero percent set by DMSO-only wells; activation, % at 76.9 µM; 48,000 compounds, 2.5% hits; AID 1346428, 2018;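 active = activation of at least 60% and not above a set upper limit, about 1 call in 100 departs from these limits; inconclusive = activation of 40% to 60%, or above that upper limit; inactive = activation under 40%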
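Luminescent readout of beta-Gal complementation quantifies ligand-induced beta-arrestin association with GPR32 in CHO-K1 cells; 90 min compound incubation at 37 °C, detection 1 h at room temperature.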
SKOV3 invasion: Primary qHTS assay for Inhibitors of ovarian cancer metastasis using an organotypic tumor microenvironment (TME) model. Potency, µM (series often up to 45.8 µM), actives largely listed as inhibitors. AID 1963576, 2024. 46,000 compounds, 0.1% hits. SKOV3ip1-GFP adhesion/invasion on 3D omental model, fluorescence; note: nearly all actives have a fitted effect of over 65% in size
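A 3D layer of primary human omental fibroblasts, mesothelial cells, fibronectin and collagen I, grown 48 hr, received SKOV3ip1-GFP cells in serum-free medium plus compounds at 0.36-46 umol/L. After 2 hr RT and 16 hr 37 C, fixed adherent GFP cells were counted; normalized to DMSO and tomatine.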
GALC G270D up: A Novel Cell-Based Assay to Identify Small Molecules for B -Galactocerebrosidase | 45,000 compounds, 0.1% hits | P54803 | AID 1159614, 2016 | 145M-Twi-hGALC-G270D cells (Twitcher mouse brain line with human GALC G270D), HMU-beta-Gal fluorescence, 48 h | Potency, µM (titrated, usually from 57.5 µM), most hits filed as activators; note: nearly all actives have a fitted effect of over 65% in size
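Fluorogenic HMU-b-Gal hydrolysis (0.1 mM final, pH 5.2 citrate-phosphate with 1 mg/mL sodium taurocholate; carbonate stop buffer) measures mutant GALC activity after compound treatment of live 145M-Twi Twitcher brain cells stably carrying human GALC-G270D, with wild-type GALC line alongside; activation sought.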
FH mod: Identification of activators of human fumarate hydratase by quantitative high-throughput screening; Fumarate hydratase, mitochondrial (Homo sapiens), P07954; 54,000 compounds, 0.22% hits; AID 1347055, 2019; Potency, µM (doses to about 79.9 µM), actives largely listed as inhibitors; FH coupled MDH/diaphorase resazurin fluorescence, 15 min; note: the screen sought activators but most active calls are inhibition curves; nearly all actives have a fitted effect of over 45% in size
Target sequence (P07954 whole entry, looked up): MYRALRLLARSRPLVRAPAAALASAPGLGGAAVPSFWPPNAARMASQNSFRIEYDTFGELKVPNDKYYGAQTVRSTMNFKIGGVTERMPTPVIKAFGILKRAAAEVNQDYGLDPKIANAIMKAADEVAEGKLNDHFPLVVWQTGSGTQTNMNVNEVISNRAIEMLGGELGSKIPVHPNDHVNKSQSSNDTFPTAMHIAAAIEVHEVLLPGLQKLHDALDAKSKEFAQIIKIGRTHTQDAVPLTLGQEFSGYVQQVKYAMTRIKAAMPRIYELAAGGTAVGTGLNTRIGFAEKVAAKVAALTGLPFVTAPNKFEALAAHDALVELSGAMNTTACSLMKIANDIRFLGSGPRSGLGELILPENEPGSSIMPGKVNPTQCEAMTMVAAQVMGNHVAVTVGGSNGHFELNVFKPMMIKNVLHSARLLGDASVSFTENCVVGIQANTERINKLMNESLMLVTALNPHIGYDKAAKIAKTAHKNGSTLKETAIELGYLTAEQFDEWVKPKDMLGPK
A number is an active result; n = inactive; u = inconclusive; x = not tested or not shown; ! = repeats disagree; [ ] = dose if it differs, or a comment. Unless noted, calls come from the whole dose curve; as a rule, active = well fitted curve in the direction sought with a large enough effect; inconclusive = small, poorly fitted or top-dose-only effect, or another doubt; inactive = no such curve, though single readings can be large; an effect the other way counts as inactive or inconclusive.

SMILES	GPR32 ag	SKOV3 invasion	GALC G270D up	FH mod
Cc1cc(C)c2c(CC(=O)Nc3nnc(C(C)C)s3)coc2c1	65.2	u	n	n
Cc1cccc(NC(=O)COC(=O)CCCC2=NS(=O)(=O)c3ccccc3N2)c1	n	n	n	n
N#Cc1ccccc1NC(=O)c1cc2c(=O)n3ccccc3nc2s1	n	n	u	n
CO[C@@]1(NC(=O)CSCC#N)C(=O)N2C(C(=O)O)=C(CSc3nnnn3C)CS[C@@H]21	64.0!	x	n	n
CN1CCN(C(=O)c2cnn(-c3cccc(F)c3)c2C2CCN(C(=O)OC(C)(C)C)CC2)CC1	n	n	n	n
C/C=C(/COC(=O)/C(C)=C/C)C(=O)OC(CC)c1ccc(OC)c(OC)c1 (configuration not stated)	x	x	x	n
O=C(NC1CCCCC1)c1c[nH]c2ccc(S(=O)(=O)Nc3ccccc3F)cc2c1=O	101.5	n	n	u
O=C(Nc1ccc(S(=O)(=O)Nc2ccccc2Cl)c(Cl)c1)c1ccccn1	x	x	x	n
O=C(NCCCN1CCN(c2ccccc2)CC1)c1cc2c(s1)-c1ccccc1OC2	n	u	n	n
CCc1ccc(NC(=O)COC(=O)CCCC2=NS(=O)(=O)c3ccccc3N2)cc1	64.2	n	n	n
CCN(CCCNC(=O)CSc1cc(=O)n(CC)c2ccccc12)c1ccccc1	116.8	n	n	n
COc1ccc(S(=O)(=O)Nc2ccc3oc4c(c3c2)C(=O)CC(C)(C)C4)cc1	64.3	n	n	n
Cc1cccc(C)c1Nc1c(-c2ccc(O)cc2)nc2sccn12	n	n	n	31.6µM
O=C(CSc1nc2c(c(=O)[nH]1)CCC2)Nc1cc(C(F)(F)F)ccc1Cl	82.6	n	n	n
COc1ccc(-c2nc(CN3CCC(C(=O)NCCCN4CCN(c5ccccc5F)CC4)CC3)c(C)o2)cc1OC	n	7.08µM	n	n
O=C(NCCc1ccc(Cl)cc1)c1cc2c(s1)-c1ccccc1OC2	62.4	n	n	n
O=C1NC(=O)/C(=C\c2ccc3nccc(-c4ccncc4)c3c2)S1	x	x	x	25.1µM
CC1(C)CCCC2(C)C1CC(=O)C13CC(CCC12)C(O)(CO)C3 (configuration not stated)	x	x	x	n
COc1cc(-c2noc(C3CC(=O)N(c4cc(C)ccc4C)C3)n2)cc(OC)c1OC (configuration not stated)	75.8	n	n	u
CCc1cccc(NC(=O)Nc2cn(C)c(=O)c3ccccc23)c1	n	n	n	u
N#Cc1c(Oc2ccc(F)c(NC(=O)Cc3cccc(C(F)(F)F)c3)c2)ccc2nc(NC(=O)C3CC3)sc12	x	x	x	n
CN1CCN(Cc2c(O)ccc3cc(-c4ccccc4)c(=O)oc23)CC1	n	n	n	n
Cc1cccc(C(=O)NCCc2nc3ccccc3n2Cc2ccc(Cl)cc2)c1	n	n	n	n
Cc1cc2n(n1)CCCN2C(=O)Nc1ccc(Cl)cc1	107.8	n	n	n
CCOC(=O)c1oc2c(c1C)-c1nn(Cc3ccc(Cl)cc3)cc1CC2	n	n	n	31.6µM[activator]
SMILES	GPR32 ag	SKOV3 invasion	GALC G270D up	FH mod
CCC(C)NC(=O)c1cc(Sc2cccc(Cl)c2)nc2ccccc12 (configuration not stated)	n	n	n	n
Cc1cc(N2CCN(C)CC2)nc2ccc(NC(=O)Nc3cccc(Cl)c3)cc12	93.5	n	n	n
O=C1NC(=O)C(c2ccccc2[N+](=O)[O-])=C1Nc1ccc(O)c(Cl)c1	n	n	x	25.1µM!
CCOCCCNC(=O)c1c[nH]c2ccc(S(=O)(=O)Nc3cccc(Cl)c3C)cc2c1=O	64.9	n	n	n
Cc1cc(=O)oc2cc(O)ccc12	n	n	28.2µM	n
O=C(O)c1ccc2nc(-c3cc4cc(F)ccc4oc3=O)[nH]c2c1	n	n	n	n
O=C(Nc1cccc(C(F)(F)F)c1)c1cc(-c2ccc3c(c2)OCCO3)on1	94.0	u	n	n
CC1(C)Oc2ncnc(N)c2N=C1c1ccc(C2CCC(CC(=O)O)CC2)cc1 (configuration not stated)	x	x	x	n
O=C(NC1CCNCC1)c1[nH]ncc1NC(=O)c1c(Cl)cccc1Cl	x	n	x	n

Source: PubChem BioAssay (National Center for Advancing Translational Sciences (NCATS))
